MCF10A rerep: induces DNA re-replication in MCF 10a normal breast cells; AID 624296; Potency, µM (titrated, usually from 46.1 µM), without a hit: at the highest dose activity, positive = re-replication, most hits filed as activators; MCF 10A DNA re-replication, Hoechst nuclear intensity, 48 h; actives 2.9% (n = 350,000); note: potency is the fitted concentration of half-maximal effect; % of control where 0% means no effect; nearly all actives have a fitted effect of over 50% in size
KB-V1 cytotox: KB-V1 MDR subline cytotoxicity; KB-V1 MDR cells viability, CellTiter-Glo, 72 h; Potency, µM (top dose mostly 46.1 µM), usual class: cytotoxic; actives 3.4% (n = 400,000); AID 1347076; note: potency is the fitted concentration of half-maximal effect; % is set by controls: 0 for no effect and ±100 for the full control effect; nearly all actives have a fitted effect of over 60% in size
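Cells of the MDR subline KB-V1 are plated, dosed with compound at multiple concentrations, and incubated 72 h at 37 degrees C; CellTiter-Glo is then added and luminescence read after 10 min.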
KB-3-1 tox: KB-3-1 parental cell cytotoxicity; KB-3-1 viability, CellTiter-Glo ATP luminescence, 72 h; Potency, µM (series often up to 46.1 µM), actives largely listed as cytotoxic; actives 1.4% (n = 400,000); AID 1347075; note: potency is the fitted concentration of half-maximal effect; % is set by controls: 0 for no effect and ±100 for the full control effect; nearly all actives have a fitted effect of over 60% in size
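Using CellTiter-Glo luminescence, growth of non-resistant KB-3-1 adenocarcinoma cells is assessed 72 h after pin-tool compound addition at 37 °C. Normalized responses across the concentration series yield fitted curves.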
SW480 rereplic: inducers of DNA re-replication in SW480 colon cancer cells; SW480 DNA re-replication, Hoechst DNA content imaging, 48 h; Potency, µM (highest dose often 46.1 µM), inactives show top-dose re-replication activation, actives largely listed as activators; actives 1.8% (n = 340,000); AID 624297; note: potency is the fitted concentration of half-maximal effect; % of control where 0% means no effect; nearly all actives have a fitted effect of over 55% in size
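Per well, 250 cells were exposed to pinned compound for 48 hr. Nuclear DNA was visualised with Hoechst (40 min, 37 C) and total object intensity recorded by fluorescence scanning.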
DRD3 antagonist: blocks the human D3 dopamine receptor | actives 2.5% (n = 360,000) | D3R cells, DiscoveRx beta-arrestin luminescence, antagonist mode; hits give low values | AID 652054 | max response, negative = inhibition, %; in the data active = max response below about -50%; inconclusive = no clear call, values can overlap the other calls; note: % is set by controls: 0 for no effect and ±100 for the full control effect
Target sequence (P35462 whole entry, looked up): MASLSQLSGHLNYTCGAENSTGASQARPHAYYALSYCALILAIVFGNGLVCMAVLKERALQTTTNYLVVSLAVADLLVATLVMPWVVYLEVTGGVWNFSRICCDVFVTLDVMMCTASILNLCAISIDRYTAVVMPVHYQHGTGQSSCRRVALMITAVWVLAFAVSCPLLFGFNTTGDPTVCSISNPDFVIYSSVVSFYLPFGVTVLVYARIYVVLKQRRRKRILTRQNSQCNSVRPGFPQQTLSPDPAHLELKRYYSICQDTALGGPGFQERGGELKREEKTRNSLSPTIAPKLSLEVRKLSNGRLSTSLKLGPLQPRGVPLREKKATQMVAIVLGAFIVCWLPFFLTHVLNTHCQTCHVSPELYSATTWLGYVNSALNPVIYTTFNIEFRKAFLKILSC
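Cells plated overnight at 1500 cells/well, then exposed to library compounds with dopamine controls for 90 minutes at 37 degrees C. DiscoveRx reagent added for 30–60 minutes at room temperature; luminescence read, quantitative HTS format.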
D3 ag: activates the human D3 dopamine receptor; max activation, %; D3R DiscoveRx beta-arrestin cells, luminescence, 90 min; actives 0.58% (n = 410,000); in the data active = max activation above about 30%; note: 0% is about no effect
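Agonist mode: compounds and dopamine controls were applied to plated cells for 90 min at 37 degrees C after an overnight attachment at 1500 cells/well. Luminescent read-out followed 30 - 60 minutes at room temperature with DiscoveRx detection reagent.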
Starred values were filed as active, the others as inactive; i = inactive; ? = inconclusive; . = not tested or not shown; [ ] = dose if it differs, or a comment. Only some compounds are listed: those with a hit (about 8.9% of all), similar ones and a draw of the others. Unless noted, calls come from the whole dose curve; as a rule, active = well fitted curve in the direction sought with a large enough effect; inconclusive = small, poorly fitted or top-dose-only effect, or another doubt; inactive = no such curve, though single readings can be large; an effect the other way counts as inactive or inconclusive.

SMILES	MCF10A rerep	KB-V1 cytotox	KB-3-1 tox	SW480 rereplic	DRD3 antagonist	D3 ag
Cc1ccccc1NC(=O)C(=O)NCC1(c2ccccc2)CCCC1	.	.	.	.	.	-19
O=C(NCCSc1ccccc1)c1ccc(Br)cc1	4%	i	i	0%	5	-7
Cc1nn(CC(=O)N2CCN(c3ccccc3F)CC2)c(=O)c2cccn12	.	.	.	.	.	4
COc1cccc2sc(N(Cc3cccnc3)C(=O)c3ccc4c(c3)OCCO4)nc12	.	.	.	.	.	6
Nc1ccc2nc(-c3cccc(-c4nc5ccc(N)cc5[nH]4)c3)[nH]c2c1	-7%	i	i	4%	12	11
CC(=O)Nc1cc(-c2cccc(C(=O)NCCN(C)C)c2)cn2c(-c3ccccc3)cnc12	.	i	i	.	-52*	-24
CCOC(=O)C1=C(C)N=c2s/c(=C/c3cccc([N+](=O)[O-])c3O)c(=O)n2C1c1ccc(OC)cc1OC (stereo not drawn)	?	i	i	?	-55*	-21
O=C1C2CC=CCC2C(=O)N1Cc1ccccc1 (stereo not drawn)	-7%	i	i	0%	-5	6
O=C(CCNS(=O)(=O)c1cccs1)N1CCN(c2cccc(C(F)(F)F)c2)CC1	4%	16µM*	i	-2%	37	11
COc1ccc(CNC(=O)CCc2c(C)nn(-c3ccc(N4CCOCC4)nn3)c2C)cc1	.	i	i	.	.	-10
N#C/C(=C\c1cccnc1)c1nc2ccccc2[nH]1	?	23µM*	?	?	-12	-19
Cc1ccc(C(=O)c2cnc3cc4c(cc3c2S(=O)(=O)c2ccccc2)OCCO4)cc1	?	16µM*	?	?	2	-1
O=c1cc(Nc2ccc3c(c2)OCCO3)[nH]c(=O)n1C1CCCCC1	?	i	?	12µM*	12	2
COc1ccc(N2CCN(C(=O)c3cc(S(=O)(=O)N4CCC(C)CC4)cn3C)CC2)cc1	.	i	?	.	.	4
C=CCn1c(N)c(C(=O)N2CCN(C)CC2)sc1=S	2%	i	i	-3%	-54*	-35
O=C(CN1C(=O)NC2(CCCCC2)C1=O)N1CCN(S(=O)(=O)c2ccccc2)CC1	?	i	i	-3%	-17	-6
C[C@@H]1[C@H](c2ccccc2)OCCS(=O)(=O)N1Cc1ccc(Cl)cc1	.	12µM*	16µM*	.	.	.
COc1ccc(/C=N/NC(=O)c2[nH]nc3c2CCc2ccccc2-3)cc1OC	5.2µM*	i	?	?	-20	-19
COc1ccc(NC(=O)N(CCC(C)C)C(C)c2cccs2)c(OC)c1 (stereo not drawn)	.	.	.	.	.	3
CN(C)S(=O)(=O)c1ccc(S(=O)(=O)N2CCCC(C(=O)NC3CCCC3)C2)cc1 (stereo not drawn)	17%	i	i	0%	-1	-8
OC(COc1ccccc1)CN1CCCCC1 (stereo not drawn)	-10%	?	i	0%	?	-28
CCN(CC)C(=O)c1[nH]cnc1C(=O)NCc1ccccc1	7%	i	i	0%	-54*	-3
Fc1ccc(OCCCCCCN2CCCC2)cc1	?	i	i	-2%	-29	-33
C=CCSc1cc(C)nc2c(-c3ccccc3)cnn12	11%	8.2µM*	?	?	41	5
Cc1ccccc1S(=O)(=O)Cc1ccc(C(=O)N2CCN(c3cccc(C)c3C)CC2)o1	2.3µM*	5.8µM*	5.2µM*	4.1µM*	-3	27
COc1ccc(CCNC(=O)c2ccccc2)cc1	0%	i	i	-1%	11	3
Cc1cnc(CN(C)C(=O)c2ccc3oc(Cc4ccc(Cl)cc4)nc3c2)[nH]1	11%	i	i	-1%	-57*	-5
CCC(Sc1nc2ccncc2[nH]1)C(=O)Nc1cc(C)ccc1C (stereo not drawn)	.	i	i	.	.	9
N/C(=N/OCC(=O)Nc1cccc2ccccc12)c1nonc1N	0%	15µM*	i	-6%	?	1
NC(=O)c1ccc(-c2ccc(Br)cc2)o1	14%	8.2µM*	8.2µM*	0%	9	-1

Assay outcomes deposited in PubChem BioAssay by National Center for Advancing Translational Sciences (NCATS).
